Compound activity (PubChem BioAssay)
OTUD3 block = blocks human OTUD3 ubiquitin-rhodamine cleavage | Q5T2D3 | purified OTUD3, Ub-rhodamine fluorescence, 2 h | inhibition, % at 25 µM | 0.7% of 47,000 active | AID 1645858
UCHL1 inh = human UCHL1 deubiquitinase inhibition | P09936 | purified UCHL1, Ub-rhodamine cleavage fluorescence | inhibition, % at 20 µM | 0.2% of 47,000 active | AID 1645859
USP7 block = human USP7 deubiquitinase inhibition | Q93009 | purified USP7, Ub-rhodamine cleavage fluorescence | inhibition, % at 20 µM | 0.3% of 47,000 active | AID 1645854
USP10 block = human USP10 deubiquitinase inhibition. 1.1% of 47,000 active. purified USP10, Ub-rhodamine fluorescence, 60 min. inhibition, % at 20 µM
USP8 inh = inhibitors of human USP8 deubiquitinase; purified USP8, Ub-rhodamine cleavage fluorescence, 30 min; 4.2% of 47,000 active; AID 1645853; inhibition, % at 20 µM; P40818
Active calls of the source: *. In the library only some 4.9% were active in any assay of this set; here they are far more common. No stated cut-off is given here; in the data, active means inhibition above about 30%; inactive means the rest.

SMILES | OTUD3 block | UCHL1 inh | USP7 block | USP10 block | USP8 inh
COc1ccc2[nH]c(C(=O)N(Cc3ccccn3)Cc3ccccn3)cc2c1 | -2.8 | 2.0 | 0.0 | -6.0 | 80.6*
COc1cccc2cc(-c3nnc(SCC(=O)c4ccc(F)cc4)n3C)oc12 | -1.2 | 5.5 | 3.3 | 18.0 | 39.4*
Cc1noc2nc(C)n(CC(=O)NCCC3=CCCCC3)c(=O)c12 | 10.4 | 0.2 | -15.8 | 0.3 | -1.1
CCCCNC(=O)c1cc2cn(C3CC3)cc2s1 | -28.3 | -7.0 | -24.3 | -4.5 | 78.3*
Cc1ccc2c(c1)C1(C(=O)N2)N2CC3(C)CN1CC(C)(C2)C3=O (stereo not drawn) | -3.2 | -3.4 | -0.2 | 0.6 | 1.9
Cc1ccc(CC(=O)Nc2ccc(C)cc2-c2n[nH]c(C3CC3)n2)cc1 | -6.9 | 6.7 | 8.6 | 30.2* | 63.5*
O=C(NCc1ccccn1)c1nc(-c2cn(-c3ccc(Cl)cc3)nn2)no1 | 9.2 | 3.8 | 1.9 | 6.1 | 49.7*
Cc1ccc2[nH]c3c(=O)n(CCc4ccccc4)cnc3c2c1 | -0.7 | 1.4 | 6.3 | 12.3 | 31.6*
Cc1sc2nc(SCC(=O)Nc3ccccc3O)n(Cc3ccco3)c(=O)c2c1C | 11.2 | 8.1 | 8.9 | 20.7 | 53.8*
Cc1ccc(C(=O)N2c3ccccc3OCC2c2ccccc2)cc1 (stereo not drawn) | 12.8 | 5.2 | 7.1 | 10.9 | 2.8
Cc1cccc(C(C)C)c1NC(=O)COC(=O)c1cc2ccccc2oc1=O | -3.4 | 0.0 | -0.9 | -0.1 | -3.2
Cc1ncccc1NC(=O)[C@@H]1C[C@@H]2CCN(c3ccncn3)C[C@H]2O1 | -5.7 | -8.2 | -2.4 | -4.7 | -192.4
O=C(c1ccnnc1)N1CC[C@@H]2CN(Cc3ccccc3)S(=O)(=O)[C@@H]2CC1 | 3.6 | 0.1 | 0.4 | 1.5 | -20.4
Cc1ccc(-c2nc(SCC(=O)c3c(N)n(C4CC4)c(=O)[nH]c3=O)n[nH]2)cc1 | -25.4 | 0.6 | -9.6 | 2.6 | 5.2
COc1cccc(Nc2nc3c(S(=O)(=O)c4ccccc4)nnn3c3ccccc23)c1 | 4.5 | 7.0 | 23.6 | 19.7 | 37.7*
Cc1cc(N2C(=O)c3oc4ccc(F)cc4c(=O)c3C2c2cccc(OCc3ccccc3Cl)c2)no1 (stereo not drawn) | 0.2 | 2.1 | 4.9 | 4.6 | 31.4*
COc1cc([C@@H]2c3c(C)nn(C)c3NC(=O)[C@H]2NC(=O)c2cccc(C)c2)cc2c1OCCO2 | -0.1 | 0.0 | 2.5 | 2.6 | -30.8
CN1C(=O)N(CC(=O)N2CCCC2c2cncc(-n3ccnc3)n2)C(=O)C12CCCCC2 (stereo not drawn) | 9.1 | 0.9 | -0.9 | 0.0 | 35.6*
COC[C@H]1CCCN1C(=O)CC[C@H]1CNC(=O)[C@@H]2[C@@H](CCN2C(C)C)N1C | 11.3 | 6.2 | -1.4 | 0.9 | 40.8*
Cc1cccc(NC(=O)Cc2nnc(-c3ccc4ncccc4c3)o2)c1 | -17.6 | -4.1 | -4.6 | -5.7 | -277.9
CCn1cc2c(n1)c(=O)n(Cc1ccccc1)c(=O)n2CC(=O)Nc1ccc(OC)cc1 | -2.9 | 4.3 | 9.9 | 47.0* | 68.3*
CC1=C(C(=O)OC2CCCCCC2)C(c2ccccc2[N+](=O)[O-])CC(=O)N1 (stereo not drawn) | -2.7 | 1.0 | -6.3 | 2.9 | 62.3*
COc1cccc(C(=O)Nc2nonc2-c2ccc(C(C)C)cc2)c1 | 15.5 | 9.4 | 9.1 | 18.0 | 43.5*
Cc1ccc(-c2nn(C(C)(C)C)c3ncnc(NS(=O)(=O)c4ccc(Cl)cc4)c23)cc1 | 9.4 | 8.7 | 17.4 | 41.7* | 18.5
CCc1ccc(NC(=O)Cn2c(=O)n(-c3ccc(CC(=O)NCc4ccco4)cc3)c(=O)c3ccccc32)cc1 | 0.4 | 3.0 | 7.9 | 21.4 | 29.0
O=C(NC1CC1)c1nc(C(=O)N2CCN(c3ccccc3)CC2)cs1 | 10.6 | 4.1 | 3.3 | 0.9 | 1.7
O=C(CCCn1c(=O)[nH]c2ccc(Br)cc2c1=O)N1CCC(O)(c2cccc(C(F)(F)F)c2)CC1 | 11.9 | 6.1 | -37.1 | 3.3 | 16.0
CC(=O)N1CCc2cc(S(=O)(=O)NC(Cc3ccccc3)C(=O)Nc3cccc(Cl)c3C)ccc21 (stereo not drawn) | 37.9* | 11.2 | 25.9 | 54.8* | 47.3*
